The text below walks through data of PubChem BioAssay (NCATS).

Values without a mark were called inactive. Inconclusive results are not listed. Active and inactive are the calls of the source. Unless noted, calls come from the whole dose curve; as a rule, active = well fitted curve in either direction with a large enough effect (not every such curve was filed as active); inconclusive = small, poorly fitted or top-dose-only effect, or another doubt; inactive = flat fitted curve, though single readings scatter.

The target in assay [1] is Lysosomal acid glucosylceramidase (Homo sapiens) (UniProt P04062). As to the kind of experiment: Glucocerebrosidase-p2 (AID 348; in the data active = potency below about 10 µM; note: potency is the fitted concentration of half-maximal effect). The following applies: purified GBA, blue fluorogenic substrate, 40 min. The gist of the method: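 Compounds titrated from 0.6 nM upwards against 0.2 nM enzyme in pH 5.9 citric acid/KH2PO4, taurocholate, tween-20; blue fluorogenic substrate 80 uM, 40 min room temperature, stopped and read Ex 365/Em 440 for AC50.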
Lysosomal acid glucosylceramidase (Homo sapiens), sequence (P04062 whole entry, looked up): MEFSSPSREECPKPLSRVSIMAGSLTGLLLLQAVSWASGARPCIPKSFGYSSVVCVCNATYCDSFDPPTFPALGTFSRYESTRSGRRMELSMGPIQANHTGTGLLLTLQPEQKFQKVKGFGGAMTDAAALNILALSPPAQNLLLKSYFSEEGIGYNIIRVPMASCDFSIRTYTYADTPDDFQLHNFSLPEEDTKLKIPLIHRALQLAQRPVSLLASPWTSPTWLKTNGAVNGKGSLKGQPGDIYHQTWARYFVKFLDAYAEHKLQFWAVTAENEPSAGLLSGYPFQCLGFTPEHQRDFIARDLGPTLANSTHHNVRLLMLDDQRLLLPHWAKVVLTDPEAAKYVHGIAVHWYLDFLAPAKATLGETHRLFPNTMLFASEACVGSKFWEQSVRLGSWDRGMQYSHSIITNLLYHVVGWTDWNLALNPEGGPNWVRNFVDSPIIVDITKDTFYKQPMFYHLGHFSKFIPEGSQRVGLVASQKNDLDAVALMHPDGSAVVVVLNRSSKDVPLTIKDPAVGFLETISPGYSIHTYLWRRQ

A short description of assay [2]: AP1 Signaling Pathway (AID 357). Note: % is set by controls: 0 for no effect and ±100 for the full control effect. The following applies: ME-180 AP-1-bla reporter, EGF-induced, beta-lactamase ratio, 5 h; at 7.69 µM (top of the series) unless noted. The method in brief:
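AP-1-bla ME-180 cells with beta-lactamase reporter under AP-1 response element, stimulated with EC50 EGF; compounds titrated, 5 hours at 37 degrees Celsius. CCF4 read at 460/530 nm ratio; positive and negative modulators judged by AC50.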

Assay [3] is described as follows: NFAT Signaling Pathway (AID 444).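 Note: carbachol stimulus at about its EC50 of 1 µM final; % is set by controls: 0 for no effect and ±100 for the full control effect.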 Conditions: Jurkat NFAT-bla M1, carbachol, beta-lactamase ratio, 5 h; at 7.69 µM (top of the series) unless noted. The method in brief:
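Jurkat cells with NFAT-driven β-lactamase reporter and co-expressed M1 receptor, stimulated with carbachol (final 1 uM, ~EC50), compound titration, 5 h at 37 °C. CCF4 loaded 1 h at RT; 460/530 nm ratio gave %activity and AC50.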

The nature of assay [4]: Stat Signaling Pathway (AID 446).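 Note: ME-180 cervical cancer cells given 40 pM IL-6 alongside compound; SIE-controlled beta-lactamase reporter measured as 460/530 nm FRET emission ratio; % is set by controls: 0 for no effect and ±100 for the full control effect.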 The following applies: ME-180 SIE beta-lactamase reporter, IL-6 stimulated, 5 h; at 7.69 µM (top of the series) unless noted. The gist of the method: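 ME-180 SIE-bla cells; overnight plating; cpd + IL-6 40 pM, 5 h, 37 C; LiveBLAzer 2.5 h RT; 460/530 nm emission ratio. Normalized to 300 pM IL-6 and 125 nM JAK inhibitor controls.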
Assay [5] addresses Glucocorticoid receptor (Homo sapiens) (UniProt P04150). As to the kind of experiment: GR-GFP Redistribution (AID 450;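 active = compounds whose dose series gives a full or clear partial fitted curve of increased nuclear translocation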; note: potency is the fitted concentration of half-maximal effect). Conditions: U2OS GR-GFP nuclear translocation, laser cytometry, 2 h.
The target is the same in assay [6]. The assay is described as follows: GR-EFC Redistribution (AID 451; calls by dose curve; note: potency is the fitted concentration of half-maximal effect). The following applies: CHO-K1 GR-EFC translocation, beta-gal luminescence, 2 h. The gist of the method:
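CHO-K1 cells expressing nuclear EA and GR-ED fragments of b-gal; compounds titrated up to 46 uM final, 2 h at 37 C. GR nuclear translocation read as complemented b-gal luminescence after 1 h RT detection.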

Assay [7] addresses Mitogen-activated protein kinase 10 (Mus musculus) (UniProt Q61831). As to the kind of experiment: JNK3 AlphaScreen Assay (AID 530).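 Note: kinase came from lysate of stimulated human HepG2 cells; signal reports phosphorylation of biotinylated GST-cJun 1-79 at Ser73 with 10 µM ATP; % is set by controls: 0 for no effect and ±100 for the full control effect.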 Conditions: JNK3 lysate, c-Jun phosphorylation; series mostly up to 57.1 µM. The method in brief: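 qHTS format: compounds tested as titrations against IL-1beta/TNF-alpha-activated HepG2 lysate JNK3 with biotin-GST-cJun substrate and 10 uM ATP at room temperature. Loss of anti-phospho-cJun AlphaScreen signal indicates inhibition.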
A general note: In Alpha technology, singlet oxygen from a donor bead excites a nearby acceptor bead.

Assay [8] deals with 3',5'-cyclic-AMP phosphodiesterase 4B (Homo sapiens) (UniProt Q07343). As to the kind of experiment: qHTS Assay for Inhibitors of PDE-IV (AID 607; active = well fitted activation curve with a large enough effect in the main read-out, with a control signal flat, not every such curve was filed as active; note: % of control where 0% means no effect). The following applies: HEK293 ACTOne CNG channel cells, membrane potential fluorescence; series mostly up to 22.9 µM. The method in brief:
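ACTOne HEK293 cells carry a modified cAMP-gated CNG channel and express endogenous PDE4; plated 1000 cells/well, compounds up to 22.9 uM final. Membrane-potential dye fluorescence (ex 535/em 590) was read; parental cells received 10 uM forskolin + 100 uM RO 20-1724.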
For orientation: qHTS replaces the single test concentration by a dilution series.

The target of assay [9] is Cytochrome P450 2D6 (Homo sapiens) (UniProt P10635). The assay is described as follows: qHTS Assay for Inhibitors and Substrates of Cytochrome P450 2D6 (AID 891; active = well fitted curve in the direction sought with a large enough effect; an effect the other way counts as inactive or inconclusive; note: potency is the fitted concentration of half-maximal effect; nearly all actives have a fitted effect of over 60% in size). The following applies: recombinant CYP2D6, luciferin-ME EGE luminescence; series mostly up to 11.4 µM. The method in brief: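 Human CYP2D6 (5 nM) with 30 uM Luciferin-ME EGE (at Km) in 100 mM KPO4, compound preincubated 10 min, then NADPH regeneration system for 60 min at room temperature. Luciferin read by luminescence; normalized to 1.43 uM quinidine.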
Cytochrome P450 2D6 (Homo sapiens), sequence (P10635 whole entry, looked up): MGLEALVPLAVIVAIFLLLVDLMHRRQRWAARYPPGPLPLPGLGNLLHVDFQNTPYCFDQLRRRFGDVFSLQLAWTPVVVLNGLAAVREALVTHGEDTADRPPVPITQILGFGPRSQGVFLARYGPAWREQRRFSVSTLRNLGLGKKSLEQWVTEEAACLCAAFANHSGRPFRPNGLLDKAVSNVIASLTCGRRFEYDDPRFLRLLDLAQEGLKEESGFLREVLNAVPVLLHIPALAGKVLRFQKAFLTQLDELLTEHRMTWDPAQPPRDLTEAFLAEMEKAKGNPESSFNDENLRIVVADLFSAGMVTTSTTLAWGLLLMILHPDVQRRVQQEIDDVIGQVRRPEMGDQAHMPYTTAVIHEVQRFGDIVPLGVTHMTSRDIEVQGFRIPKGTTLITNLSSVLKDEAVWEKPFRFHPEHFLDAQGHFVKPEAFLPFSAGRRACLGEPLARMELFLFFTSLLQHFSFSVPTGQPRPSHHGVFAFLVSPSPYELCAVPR

In assay [10] the target is Cytochrome P450 3A4 (Homo sapiens) (UniProt P08684). As to the kind of experiment: qHTS Assay for Activators of Cytochrome P450 3A4 (AID 885; active = well fitted curve in the direction sought with a large enough effect; an effect the other way counts as inactive or inconclusive; note: nearly all actives have a fitted effect of over 65% in size). Conditions: recombinant CYP3A4, Luciferin-PPXE luminescence, 60 min; series mostly up to 57.1 µM. The method in brief: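 20nM CYP3A4 + 25uM Luciferin-PPXE (=KM), 200mM KPO4; cpd 10 min RT; NADPH regen, 60 min RT; stop w/ detection buffer, 20 min; luminescence. Normalized to 57 uM ketoconazole.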
Cytochrome P450 3A4 (Homo sapiens), sequence (P08684 whole entry, looked up): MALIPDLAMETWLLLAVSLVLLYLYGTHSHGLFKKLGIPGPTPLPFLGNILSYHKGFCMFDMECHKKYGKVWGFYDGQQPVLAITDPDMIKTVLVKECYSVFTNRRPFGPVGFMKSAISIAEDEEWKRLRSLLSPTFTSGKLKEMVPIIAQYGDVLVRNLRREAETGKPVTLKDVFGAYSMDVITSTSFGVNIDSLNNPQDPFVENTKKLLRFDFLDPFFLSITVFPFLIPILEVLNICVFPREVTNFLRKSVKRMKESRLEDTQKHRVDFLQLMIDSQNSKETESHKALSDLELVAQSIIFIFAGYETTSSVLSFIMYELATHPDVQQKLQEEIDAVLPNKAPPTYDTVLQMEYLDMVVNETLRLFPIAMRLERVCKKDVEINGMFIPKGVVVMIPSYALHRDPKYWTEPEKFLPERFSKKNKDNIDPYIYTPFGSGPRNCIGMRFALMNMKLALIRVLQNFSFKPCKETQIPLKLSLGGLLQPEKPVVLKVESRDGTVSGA

The nature of assay [11]: qHTS Assay for Identification of Small Molecule Agonists for Hypoxia Response Element Signaling Pathway (AID 914; active = well fitted activation curve with a large enough effect in the signal ratio, with a control signal flat, not every such curve was filed as active; the % refers to the signal ratio; note: % of control where 0% means no effect). The following applies: ME-180 (cervical carcinoma) HRE-bla reporter, beta-lactamase ratio, CoCl2, 17 h; hits give high values. The method in brief: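 Compounds in a titration series were added to ME-180 reporter cells alongside an EC50 level of CoCl2. After 17 hours, beta-lactamase activity was read as the 460nm/530nm emission ratio of CCF4, giving AC50 values.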

Assay [12] has as its target Cytochrome P450 2C19 (Homo sapiens) (UniProt P33261). The assay is described as follows: qHTS Assay for Inhibitors and Substrates of Cytochrome P450 2C19 (AID 899; active = well fitted curve in the direction sought with a large enough effect; an effect the other way counts as inactive or inconclusive; note: % is set by controls: 0 for no effect and ±100 for the full control effect; nearly all actives have a fitted effect of over 60% in size). The following applies: recombinant CYP2C19, luciferin-H EGE luminescence; series mostly up to 11.4 µM. The method in brief:
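Luminescent read-out of luciferin formed from Luciferin-H EGE (10uM, equal to KM). Enzyme 5nM in 50mM KPO4; compound added, 10 min at 37C, then NADPH regenerating system for 60 min at 37C. Full inhibition defined by 57uM ketoconazole.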

3',5'-cyclic-AMP phosphodiesterase 4B (Homo sapiens), sequence (Q07343 whole entry, looked up): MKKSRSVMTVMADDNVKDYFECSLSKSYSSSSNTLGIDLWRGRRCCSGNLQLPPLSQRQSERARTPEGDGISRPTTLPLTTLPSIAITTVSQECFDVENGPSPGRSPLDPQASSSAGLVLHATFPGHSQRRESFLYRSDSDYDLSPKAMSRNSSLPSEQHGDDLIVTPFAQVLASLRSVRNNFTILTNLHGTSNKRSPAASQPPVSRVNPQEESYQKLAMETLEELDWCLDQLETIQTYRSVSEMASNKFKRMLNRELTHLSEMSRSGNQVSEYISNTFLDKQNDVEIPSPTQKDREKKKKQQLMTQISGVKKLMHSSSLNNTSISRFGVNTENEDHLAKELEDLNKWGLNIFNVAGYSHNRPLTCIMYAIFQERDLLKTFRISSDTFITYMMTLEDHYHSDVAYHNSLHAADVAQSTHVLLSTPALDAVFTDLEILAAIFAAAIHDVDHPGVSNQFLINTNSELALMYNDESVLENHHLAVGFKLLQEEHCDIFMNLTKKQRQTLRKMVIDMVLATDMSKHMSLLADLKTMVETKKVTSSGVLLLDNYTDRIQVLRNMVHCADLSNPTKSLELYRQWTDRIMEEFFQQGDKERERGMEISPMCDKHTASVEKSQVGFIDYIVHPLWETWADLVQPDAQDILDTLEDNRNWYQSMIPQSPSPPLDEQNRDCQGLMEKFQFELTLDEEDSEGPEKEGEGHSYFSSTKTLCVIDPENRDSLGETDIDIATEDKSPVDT
Glucocorticoid receptor (Homo sapiens), sequence (P04150 whole entry, looked up): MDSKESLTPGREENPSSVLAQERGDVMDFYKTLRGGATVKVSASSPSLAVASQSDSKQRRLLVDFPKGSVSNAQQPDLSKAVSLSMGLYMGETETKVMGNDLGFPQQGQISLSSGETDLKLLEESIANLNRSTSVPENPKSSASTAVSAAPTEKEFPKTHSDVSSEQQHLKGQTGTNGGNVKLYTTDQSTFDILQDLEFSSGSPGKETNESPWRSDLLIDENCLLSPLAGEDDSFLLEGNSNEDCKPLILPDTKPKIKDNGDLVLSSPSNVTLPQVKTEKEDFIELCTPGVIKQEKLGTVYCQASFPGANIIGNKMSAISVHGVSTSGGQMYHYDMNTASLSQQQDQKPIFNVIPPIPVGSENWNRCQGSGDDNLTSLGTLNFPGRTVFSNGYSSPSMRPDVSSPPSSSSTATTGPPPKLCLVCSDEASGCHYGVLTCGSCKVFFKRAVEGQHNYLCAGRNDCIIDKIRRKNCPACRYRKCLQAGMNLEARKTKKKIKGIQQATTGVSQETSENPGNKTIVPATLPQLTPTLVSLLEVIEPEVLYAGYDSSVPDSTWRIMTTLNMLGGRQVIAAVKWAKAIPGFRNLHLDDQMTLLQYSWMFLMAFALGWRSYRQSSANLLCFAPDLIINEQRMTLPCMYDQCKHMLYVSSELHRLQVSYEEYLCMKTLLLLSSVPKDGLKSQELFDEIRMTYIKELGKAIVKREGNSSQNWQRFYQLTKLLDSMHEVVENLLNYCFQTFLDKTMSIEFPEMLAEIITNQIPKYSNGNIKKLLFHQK
Cytochrome P450 2C19 (Homo sapiens), sequence (P33261 whole entry, looked up): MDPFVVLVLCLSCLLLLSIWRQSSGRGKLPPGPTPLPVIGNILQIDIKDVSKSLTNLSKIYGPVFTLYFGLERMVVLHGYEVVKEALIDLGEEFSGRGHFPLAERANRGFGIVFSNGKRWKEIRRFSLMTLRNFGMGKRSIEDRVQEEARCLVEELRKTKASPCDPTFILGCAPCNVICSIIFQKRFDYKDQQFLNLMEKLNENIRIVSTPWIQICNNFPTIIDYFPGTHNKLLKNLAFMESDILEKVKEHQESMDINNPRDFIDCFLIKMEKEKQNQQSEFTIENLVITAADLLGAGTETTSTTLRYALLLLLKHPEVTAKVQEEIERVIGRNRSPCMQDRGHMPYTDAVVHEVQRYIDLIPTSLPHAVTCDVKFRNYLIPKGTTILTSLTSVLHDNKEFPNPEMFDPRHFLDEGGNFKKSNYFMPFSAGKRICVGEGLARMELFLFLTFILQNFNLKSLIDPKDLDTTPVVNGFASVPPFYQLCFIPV

On to `O=C(Oc1ccc(S(=O)(=O)F)cc1F)c1ccccc1Cl`, for which the Potency is more than 11.4 µM in [1], more than 46 µM in [5] and more than 9.22 µM in [6]. The values for the activity change, negative = inhibition in assay [2], in assay [3] and in [7] were -4.95%, 5.76% and 2.49% [at 11.4 µM], respectively. In assay [4], the activity, negative = inhibition was -0.302%. For the same compound, in [8], the compound was called inactive.
Take `COc1ccc(C[C@@H](N)c2ccc(OC)cc2)cc1`: the Potency in [1] is more than 11.4 µM; in [5], more than 46 µM; in assay [6], more than 9.22 µM; in assay [9], 0.631 µM (active). For the same compound, the figures for the activity change, negative = inhibition in assay [2], in assay [3] and in assay [7] were -1.85%, 3.98% and 3.37% [at 11.4 µM], respectively. In addition, the activity, negative = inhibition in assay [4] is -0.344%. For the same compound, the outcome in [8] was inactive.
As for `N#CS.N=C=S.N=C=S.[Cu].[NH2-].[NH2-].[NH2-].[NH2-].c1ccc2ncccc2c1`, the Potency in assay [1] is more than 11.4 µM; in assay [5] it was more than 46 µM; in assay [6], more than 9.22 µM. Besides, the activity change, negative = inhibition in assay [2] is -1.15%; in assay [3] it was 0.5%; in [7], 0.42% [at 11.4 µM]. For the same compound, the activity, negative = inhibition in assay [4] was -4.61%. In assay [8], the compound was called inactive.
As to `CCNC(C)(C)[C@@H](SS)c1ccc(Br)cc1`, the Potency in assay [1] is more than 11.4 µM; in [5], more than 46 µM; in [6], more than 9.22 µM; in [9], 2 µM (active). Also, the activity change, negative = inhibition in [2] is 5.96%; in [3], 11.8%; in [7], -0.59% [at 11.4 µM]. The activity, negative = inhibition in [4] was -1.19%. Besides, in [8], the compound was called inactive. In assay [10], the activity change, positive = activation was -31.2% [at 11.4 µM].
For the compound `c1nc(N2CC2)c2cnn([C@@H]3CCCCO3)c2n1`, the Potency was more than 11.4 µM in assay [1], more than 46 µM in assay [5] and more than 9.22 µM in assay [6]. Moreover, the activity change, negative = inhibition in assay [2] is 5.4%; in [3] it was 7.32%. The activity, negative = inhibition in assay [4] was -5.16%. Moreover, in assay [8], the result was inactive.
For the compound `Cc1nc2ccccc2cc1C[N+]12CN3CN(CN(C3)C1)C2`, the Potency in [1] was more than 11.4 µM; in [5], more than 46 µM; in assay [6], more than 9.22 µM. The activity change, negative = inhibition is -8.29% in [2], 6.19% in [3] and 0.875% [at 11.4 µM] in [7]. The activity, negative = inhibition in assay [4] is 6.99%. The call in assay [8] was inactive. In addition, the activation in assay [11] is 9.32%.
For the compound `COc1ccc(C(=O)O[C@H]2CC[C@@]3(C)[C@H]4CC[C@H]5[C@]3(C[C@]3(O)[C@H]6CN7C[C@H](C)CC[C@H]7[C@](C)(O)[C@]6(O)[C@H](O)C[C@]53O)O[C@]24O)cc1OC`, the Potency in assay [1] is more than 11.4 µM; in assay [5] it was more than 46 µM; in [6], more than 9.22 µM. The activity change, negative = inhibition in assay [2] is 1.14%; in assay [3] it was -1.26%; in assay [7] it was -0.646% [at 11.4 µM]. Besides, in assay [4], the activity, negative = inhibition is -2.58%. For the same compound, in assay [8], the call was inactive. Moreover, the Potency result in assay [12] was “inactive”.
`COc1cc2c(cc1OC)[C@]13CC[N@+]4(C)CC5=CCO[C@H]6CC(=O)N2[C@@H]1[C@@H]6[C@@H]5C[C@]34O`: the results for the Potency in assay [1], in [5] and in assay [6] were more than 11.4 µM, more than 46 µM and more than 9.22 µM, respectively. For the same compound, the values for the activity change, negative = inhibition in assay [2], in assay [3] and in [7] were -12.3%, 4.86% and 1.38% [at 11.4 µM], respectively. Besides, the activity, negative = inhibition in assay [4] was -5.46%. Also, in [8], the call was inactive. The activity change, positive = activation in [10] is -28.5% [at 11.4 µM].
